Assay in all cases: DAPPL (digital affinity profiling via proximity ligation, sequencing); 10 mM Tris-HCl pH 7.5, 50 mM NaCl, 1 mM DTT, 4% glycerol, room temperature, 30 min; GST-TFs on glutathione beads, 16-mer random dsDNA library, 0.1% formaldehyde crosslink after washing; high values mean tight binding
The target in one assay is T1, FEV (Homo sapiens, UniProt Q99581 1-238).
T1 sequence: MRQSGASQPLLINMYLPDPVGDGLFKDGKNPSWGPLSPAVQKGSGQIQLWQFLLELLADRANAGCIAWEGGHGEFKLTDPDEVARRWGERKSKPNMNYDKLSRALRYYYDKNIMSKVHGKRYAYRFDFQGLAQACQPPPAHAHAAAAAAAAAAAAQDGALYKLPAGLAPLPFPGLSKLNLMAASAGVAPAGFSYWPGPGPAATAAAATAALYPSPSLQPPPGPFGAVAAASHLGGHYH
Conditions: protein: recombinant; tags: N-terminal GST; dsDNA, one strand shown. Summed up: (§1)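 Beads coated with glutathione captured GST-fused human transcription factors that had been expressed in yeast, and the factors were then given DNA barcodes and pooled with a tag-only sample. The pools were incubated with 200 nmole of a random double-stranded 16-mer DNA library in Tris/NaCl/DTT/glycerol buffer for 30 min at room temperature, washed, crosslinked with 0.1% formaldehyde and proximity-ligated with BsaI/T4 ligase at 37 °C for 1 h. PCR amplification and Illumina NextSeq500 sequencing came last. Binding signal is each hexamer's read frequency for a factor divided by its frequency for the tag-only sample.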

Another assay concerns the target ETV5 (Homo sapiens, UniProt P41161 1-510). The note with it: protein: recombinant; tags: N-terminal GST; dsDNA, one strand shown. In short, it runs like this: as §1
The next assay deals with HSF1 (Homo sapiens, UniProt Q00613 1-529). The note with it: protein: recombinant; tags: N-terminal GST; chain copies: 3; dsDNA, one strand shown. Summed up:
as §1

In the next assay the target is T2, SPIC (Homo sapiens, UniProt Q8N5J4 1-248).
T2 sequence: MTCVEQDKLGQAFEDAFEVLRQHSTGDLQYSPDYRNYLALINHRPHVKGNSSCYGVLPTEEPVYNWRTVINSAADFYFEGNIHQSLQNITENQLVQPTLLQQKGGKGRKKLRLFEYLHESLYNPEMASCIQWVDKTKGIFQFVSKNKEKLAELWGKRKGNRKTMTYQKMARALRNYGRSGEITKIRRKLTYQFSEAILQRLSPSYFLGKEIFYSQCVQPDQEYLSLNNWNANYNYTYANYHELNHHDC
Conditions: protein: recombinant; tags: N-terminal GST; dsDNA, one strand shown. Summed up: as §1

The target of the next assay is ELF4 (Homo sapiens, UniProt Q99607 1-663). The note with it: protein: recombinant; tags: N-terminal GST; dsDNA, one strand shown. Summed up:
as §1

For a further assay, the target named is T3, ELK4 (Homo sapiens, UniProt P28324-2 1-405).
T3 sequence: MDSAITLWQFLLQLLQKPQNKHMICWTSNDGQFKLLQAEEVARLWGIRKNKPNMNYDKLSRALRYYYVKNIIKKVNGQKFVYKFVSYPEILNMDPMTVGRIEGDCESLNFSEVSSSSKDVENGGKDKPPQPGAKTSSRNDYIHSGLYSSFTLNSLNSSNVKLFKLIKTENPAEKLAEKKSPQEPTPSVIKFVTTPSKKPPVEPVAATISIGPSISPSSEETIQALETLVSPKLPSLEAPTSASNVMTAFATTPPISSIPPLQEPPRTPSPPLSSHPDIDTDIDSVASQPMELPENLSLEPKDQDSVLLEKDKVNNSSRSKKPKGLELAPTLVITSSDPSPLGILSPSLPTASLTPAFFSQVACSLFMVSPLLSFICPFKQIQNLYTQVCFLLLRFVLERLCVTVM
The note with it: protein: recombinant; tags: N-terminal GST; dsDNA, one strand shown. In short, it runs like this: as §1

A further assay deals with T4, ETV2 (Homo sapiens, UniProt O00321 1-342).
T4 sequence: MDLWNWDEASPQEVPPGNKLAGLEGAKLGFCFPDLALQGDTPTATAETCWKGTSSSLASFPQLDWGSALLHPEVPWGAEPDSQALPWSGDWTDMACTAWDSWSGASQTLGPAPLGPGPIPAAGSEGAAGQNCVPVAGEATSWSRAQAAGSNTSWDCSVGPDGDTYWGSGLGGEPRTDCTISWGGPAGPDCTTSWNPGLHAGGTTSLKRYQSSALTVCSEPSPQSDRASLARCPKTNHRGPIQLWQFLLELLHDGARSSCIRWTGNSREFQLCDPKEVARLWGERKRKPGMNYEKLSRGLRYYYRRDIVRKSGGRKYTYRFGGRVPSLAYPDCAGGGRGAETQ
The note with it: protein: recombinant; tags: N-terminal GST; dsDNA, one strand shown. In short, it runs like this: as §1

Another assay deals with T5, ELF3 (Homo sapiens, UniProt P78545 1-371).
T5 sequence: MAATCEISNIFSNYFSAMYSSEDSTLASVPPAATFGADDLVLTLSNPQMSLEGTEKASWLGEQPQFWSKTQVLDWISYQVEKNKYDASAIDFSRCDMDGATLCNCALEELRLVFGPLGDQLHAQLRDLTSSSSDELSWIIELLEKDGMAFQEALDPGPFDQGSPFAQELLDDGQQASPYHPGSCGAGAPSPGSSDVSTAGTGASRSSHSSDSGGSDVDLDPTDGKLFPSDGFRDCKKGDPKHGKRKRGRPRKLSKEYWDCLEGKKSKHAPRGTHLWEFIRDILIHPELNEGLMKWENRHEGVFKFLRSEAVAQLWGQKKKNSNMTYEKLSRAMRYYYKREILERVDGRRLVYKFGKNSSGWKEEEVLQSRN
Conditions: protein: recombinant; tags: N-terminal GST; dsDNA, one strand shown. Summed up:
as §1

For a further assay, the target named is CRX (Homo sapiens, UniProt O43186 1-299). Conditions: protein: recombinant; tags: N-terminal GST; dsDNA, one strand shown. Summed up:
as §1

The target of a further assay is ETV1 (Homo sapiens, UniProt P50549 1-477). Conditions: protein: recombinant; tags: N-terminal GST; dsDNA, one strand shown. Summed up:
as §1

Another assay addresses T6, ERF (Homo sapiens, UniProt P50548 1-548).
T6 sequence: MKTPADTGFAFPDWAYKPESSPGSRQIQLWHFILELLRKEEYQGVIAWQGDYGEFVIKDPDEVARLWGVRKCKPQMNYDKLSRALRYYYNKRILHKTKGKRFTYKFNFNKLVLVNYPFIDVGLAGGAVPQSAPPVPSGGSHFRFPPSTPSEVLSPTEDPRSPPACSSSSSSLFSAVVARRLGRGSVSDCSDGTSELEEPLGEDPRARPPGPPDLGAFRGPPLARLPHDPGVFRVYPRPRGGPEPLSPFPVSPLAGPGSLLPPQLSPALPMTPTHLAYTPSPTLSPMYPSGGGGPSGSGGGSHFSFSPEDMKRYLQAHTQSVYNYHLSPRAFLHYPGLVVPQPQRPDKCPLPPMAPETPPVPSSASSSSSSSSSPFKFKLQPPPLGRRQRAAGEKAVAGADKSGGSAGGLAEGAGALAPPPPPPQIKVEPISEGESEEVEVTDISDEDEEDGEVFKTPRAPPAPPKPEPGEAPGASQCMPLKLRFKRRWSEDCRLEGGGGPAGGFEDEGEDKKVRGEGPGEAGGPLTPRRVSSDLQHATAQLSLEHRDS
Conditions: protein: recombinant; tags: N-terminal GST; dsDNA, one strand shown. Summed up:
as §1

For a further assay, the target named is T7, ETV3L (Homo sapiens, UniProt Q6ZN32 1-361).
T7 sequence: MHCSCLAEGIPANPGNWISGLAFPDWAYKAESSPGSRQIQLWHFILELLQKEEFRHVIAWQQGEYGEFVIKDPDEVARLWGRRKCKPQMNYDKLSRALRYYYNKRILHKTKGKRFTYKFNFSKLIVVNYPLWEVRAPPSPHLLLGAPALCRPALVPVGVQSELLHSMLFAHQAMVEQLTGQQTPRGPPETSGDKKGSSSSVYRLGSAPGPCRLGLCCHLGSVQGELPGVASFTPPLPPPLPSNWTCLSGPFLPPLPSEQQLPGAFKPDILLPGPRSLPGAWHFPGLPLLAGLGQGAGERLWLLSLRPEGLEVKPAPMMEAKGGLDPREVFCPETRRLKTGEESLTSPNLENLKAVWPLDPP
Conditions: protein: recombinant; tags: N-terminal GST; dsDNA, one strand shown. In short, it runs like this: as §1

The next assay concerns the target T8, ETS2 (Homo sapiens, UniProt P15036 1-469).
T8 sequence: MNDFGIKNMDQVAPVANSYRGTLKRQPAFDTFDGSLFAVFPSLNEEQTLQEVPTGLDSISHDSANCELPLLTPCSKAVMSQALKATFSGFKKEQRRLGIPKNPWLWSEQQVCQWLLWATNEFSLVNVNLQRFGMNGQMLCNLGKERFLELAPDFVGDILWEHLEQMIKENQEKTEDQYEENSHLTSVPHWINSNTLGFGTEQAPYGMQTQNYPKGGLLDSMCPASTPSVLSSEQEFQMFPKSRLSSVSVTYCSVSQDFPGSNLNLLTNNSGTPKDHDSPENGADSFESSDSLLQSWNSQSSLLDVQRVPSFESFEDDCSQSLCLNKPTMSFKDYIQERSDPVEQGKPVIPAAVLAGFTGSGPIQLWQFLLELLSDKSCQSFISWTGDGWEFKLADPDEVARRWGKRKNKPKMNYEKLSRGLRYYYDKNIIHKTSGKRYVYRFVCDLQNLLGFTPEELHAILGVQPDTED
Conditions: protein: recombinant; tags: N-terminal GST; dsDNA, one strand shown. Summed up: as §1

In another assay the target is T9, SPDEF (Homo sapiens, UniProt O95238 1-335).
T9 sequence: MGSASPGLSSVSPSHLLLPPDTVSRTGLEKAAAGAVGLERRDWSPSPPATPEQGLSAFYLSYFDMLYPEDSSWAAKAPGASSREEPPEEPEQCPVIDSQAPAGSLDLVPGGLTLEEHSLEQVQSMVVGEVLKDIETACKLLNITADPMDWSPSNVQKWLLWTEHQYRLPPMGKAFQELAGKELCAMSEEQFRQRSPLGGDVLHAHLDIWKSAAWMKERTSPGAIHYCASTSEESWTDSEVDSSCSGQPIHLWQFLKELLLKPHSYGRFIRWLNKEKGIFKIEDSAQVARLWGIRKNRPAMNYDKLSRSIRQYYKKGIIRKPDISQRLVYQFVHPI
The note with it: protein: recombinant; tags: N-terminal GST; dsDNA, one strand shown. In short, it runs like this: as §1

In a further assay the target is T10, ETV7 (Homo sapiens, UniProt Q9Y603 1-341).
T10 sequence: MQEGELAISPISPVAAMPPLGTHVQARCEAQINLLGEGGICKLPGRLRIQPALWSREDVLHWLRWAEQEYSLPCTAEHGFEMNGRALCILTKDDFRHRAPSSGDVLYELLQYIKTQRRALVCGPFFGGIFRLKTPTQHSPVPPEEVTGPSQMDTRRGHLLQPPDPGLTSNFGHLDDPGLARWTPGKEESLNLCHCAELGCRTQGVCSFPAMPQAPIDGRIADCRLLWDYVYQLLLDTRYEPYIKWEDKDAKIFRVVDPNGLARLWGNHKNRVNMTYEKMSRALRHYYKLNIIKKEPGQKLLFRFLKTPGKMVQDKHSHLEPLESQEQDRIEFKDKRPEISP
The note with it: protein: recombinant; tags: N-terminal GST; dsDNA, one strand shown. Summed up: as §1

For the next assay, the target named is T11, ELF5 (Homo sapiens, UniProt Q9UKW6-2 1-255).
T11 sequence: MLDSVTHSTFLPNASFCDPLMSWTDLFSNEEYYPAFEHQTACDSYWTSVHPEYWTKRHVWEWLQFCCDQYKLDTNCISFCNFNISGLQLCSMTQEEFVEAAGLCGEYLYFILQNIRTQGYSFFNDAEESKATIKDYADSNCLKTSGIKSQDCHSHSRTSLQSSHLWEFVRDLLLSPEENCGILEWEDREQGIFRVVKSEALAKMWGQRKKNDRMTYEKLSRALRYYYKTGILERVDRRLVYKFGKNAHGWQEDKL
The note with it: protein: recombinant; tags: N-terminal GST; dsDNA, one strand shown. Summed up: as §1

The next assay deals with T12, ETV3 (Homo sapiens, UniProt P41162-2 1-143).
T12 sequence: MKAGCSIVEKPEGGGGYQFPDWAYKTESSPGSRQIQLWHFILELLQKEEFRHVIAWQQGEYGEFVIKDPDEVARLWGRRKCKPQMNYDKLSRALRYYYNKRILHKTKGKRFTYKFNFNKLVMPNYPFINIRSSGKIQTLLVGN
The note with it: protein: recombinant; tags: N-terminal GST; dsDNA, one strand shown. Summed up: as §1

The next assay addresses ETV6 (Homo sapiens, UniProt P41212 1-452). Conditions: protein: recombinant; tags: N-terminal GST; dsDNA, one strand shown. Summed up:
as §1

Chain of CRX (O43186 whole entry): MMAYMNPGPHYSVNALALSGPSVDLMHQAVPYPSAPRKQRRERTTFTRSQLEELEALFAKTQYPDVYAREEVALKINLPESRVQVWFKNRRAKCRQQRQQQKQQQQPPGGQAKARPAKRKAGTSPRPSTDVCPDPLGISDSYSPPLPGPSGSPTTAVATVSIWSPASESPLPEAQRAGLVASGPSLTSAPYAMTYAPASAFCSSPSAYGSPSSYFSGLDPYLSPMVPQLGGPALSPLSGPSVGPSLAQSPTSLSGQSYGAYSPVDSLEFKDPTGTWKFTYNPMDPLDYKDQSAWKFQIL
Chain of ELF4 (Q99607 whole entry): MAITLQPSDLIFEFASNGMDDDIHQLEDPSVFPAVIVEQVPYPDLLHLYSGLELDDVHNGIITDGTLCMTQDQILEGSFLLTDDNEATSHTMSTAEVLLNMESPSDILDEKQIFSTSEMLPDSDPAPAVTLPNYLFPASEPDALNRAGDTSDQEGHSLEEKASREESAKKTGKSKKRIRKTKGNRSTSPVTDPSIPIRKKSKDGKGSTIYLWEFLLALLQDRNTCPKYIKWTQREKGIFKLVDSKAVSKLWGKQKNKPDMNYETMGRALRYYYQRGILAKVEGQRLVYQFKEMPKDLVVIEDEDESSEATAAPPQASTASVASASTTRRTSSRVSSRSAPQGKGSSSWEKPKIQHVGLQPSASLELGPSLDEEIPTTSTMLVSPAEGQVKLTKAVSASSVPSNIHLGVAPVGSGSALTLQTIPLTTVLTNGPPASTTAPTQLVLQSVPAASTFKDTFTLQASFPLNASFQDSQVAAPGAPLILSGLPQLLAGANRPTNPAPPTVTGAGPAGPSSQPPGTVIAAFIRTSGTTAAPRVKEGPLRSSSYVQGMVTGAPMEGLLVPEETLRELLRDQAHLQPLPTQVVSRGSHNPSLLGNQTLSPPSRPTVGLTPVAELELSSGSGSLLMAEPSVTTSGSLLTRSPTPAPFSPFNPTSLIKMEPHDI
Chain of HSF1 (Q00613 whole entry): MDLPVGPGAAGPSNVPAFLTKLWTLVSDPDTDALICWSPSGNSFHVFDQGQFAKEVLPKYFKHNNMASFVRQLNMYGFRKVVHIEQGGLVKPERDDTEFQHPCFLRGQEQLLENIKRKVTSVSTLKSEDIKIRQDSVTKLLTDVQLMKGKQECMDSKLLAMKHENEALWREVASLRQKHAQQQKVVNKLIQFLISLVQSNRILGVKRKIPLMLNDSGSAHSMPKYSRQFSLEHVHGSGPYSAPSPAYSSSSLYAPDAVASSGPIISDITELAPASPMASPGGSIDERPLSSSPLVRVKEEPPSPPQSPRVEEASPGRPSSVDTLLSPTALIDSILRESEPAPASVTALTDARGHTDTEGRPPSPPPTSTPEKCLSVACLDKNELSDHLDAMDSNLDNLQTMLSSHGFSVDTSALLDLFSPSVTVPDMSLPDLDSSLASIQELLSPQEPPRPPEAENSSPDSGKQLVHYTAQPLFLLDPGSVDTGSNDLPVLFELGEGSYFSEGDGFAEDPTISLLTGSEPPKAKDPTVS
Chain of ETV5 (P41161 whole entry): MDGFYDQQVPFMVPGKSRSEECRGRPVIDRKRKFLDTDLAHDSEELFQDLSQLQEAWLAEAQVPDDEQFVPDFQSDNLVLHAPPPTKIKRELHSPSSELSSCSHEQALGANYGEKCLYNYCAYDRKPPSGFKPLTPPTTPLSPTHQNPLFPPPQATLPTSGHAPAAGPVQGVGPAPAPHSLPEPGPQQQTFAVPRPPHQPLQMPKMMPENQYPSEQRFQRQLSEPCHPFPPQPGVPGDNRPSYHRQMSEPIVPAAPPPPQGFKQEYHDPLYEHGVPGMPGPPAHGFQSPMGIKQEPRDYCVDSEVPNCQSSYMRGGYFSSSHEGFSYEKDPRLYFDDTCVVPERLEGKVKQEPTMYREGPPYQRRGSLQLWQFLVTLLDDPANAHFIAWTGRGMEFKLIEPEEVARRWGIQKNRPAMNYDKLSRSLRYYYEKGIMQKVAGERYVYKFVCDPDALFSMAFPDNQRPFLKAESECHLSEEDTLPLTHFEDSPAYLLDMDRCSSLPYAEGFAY
Chain of ETV6 (P41212 whole entry): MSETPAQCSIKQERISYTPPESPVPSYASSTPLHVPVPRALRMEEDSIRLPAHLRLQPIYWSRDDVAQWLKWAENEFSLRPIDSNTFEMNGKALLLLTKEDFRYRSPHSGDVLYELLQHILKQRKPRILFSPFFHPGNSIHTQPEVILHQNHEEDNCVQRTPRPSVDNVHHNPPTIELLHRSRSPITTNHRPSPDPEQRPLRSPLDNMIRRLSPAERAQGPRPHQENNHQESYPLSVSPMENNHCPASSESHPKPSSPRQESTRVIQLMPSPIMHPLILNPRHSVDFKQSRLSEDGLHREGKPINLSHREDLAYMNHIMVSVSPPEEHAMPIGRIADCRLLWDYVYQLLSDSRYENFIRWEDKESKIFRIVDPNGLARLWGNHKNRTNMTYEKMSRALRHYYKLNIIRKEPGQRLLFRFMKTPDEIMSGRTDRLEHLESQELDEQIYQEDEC
Chain of ETV1 (P50549 whole entry): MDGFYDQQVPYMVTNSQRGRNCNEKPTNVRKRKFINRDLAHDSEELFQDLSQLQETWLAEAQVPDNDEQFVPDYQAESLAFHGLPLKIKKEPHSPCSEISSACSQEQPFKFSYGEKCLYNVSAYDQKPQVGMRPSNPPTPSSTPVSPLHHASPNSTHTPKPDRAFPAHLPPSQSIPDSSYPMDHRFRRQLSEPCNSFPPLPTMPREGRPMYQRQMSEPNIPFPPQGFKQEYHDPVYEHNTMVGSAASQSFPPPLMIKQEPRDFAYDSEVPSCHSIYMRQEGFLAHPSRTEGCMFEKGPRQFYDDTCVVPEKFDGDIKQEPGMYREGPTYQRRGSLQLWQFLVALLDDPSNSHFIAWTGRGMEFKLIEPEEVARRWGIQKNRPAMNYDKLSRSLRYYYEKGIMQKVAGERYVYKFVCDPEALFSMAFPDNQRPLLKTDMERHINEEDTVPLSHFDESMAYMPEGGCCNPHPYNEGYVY

As for CGTTCG, the binding signal in the assay with FEV is 1.1 fold enrichment (6-mer frequency, TF over GST control); with ETV5 it was 1.2 fold enrichment (6-mer frequency, TF over GST control); in the assay with HSF1, 1.43 fold enrichment (6-mer frequency, TF over GST control); with SPIC it was 1.16 fold enrichment (6-mer frequency, TF over GST control); with ELF4, 1.32 fold enrichment (6-mer frequency, TF over GST control); in the assay with ELK4, 1.22 fold enrichment (6-mer frequency, TF over GST control). The binding signal was 1.44 fold enrichment (6-mer frequency, TF over GST control) with ETV2; 1.08 fold enrichment (6-mer frequency, TF over GST control) with ELF3; 1.04 fold enrichment (6-mer frequency, TF over GST control) with CRX; 1.19 fold enrichment (6-mer frequency, TF over GST control) with ETV1; 1.52 fold enrichment (6-mer frequency, TF over GST control) with ERF; 1.16 fold enrichment (6-mer frequency, TF over GST control) with ETV3L. The binding signal was 1.25 fold enrichment (6-mer frequency, TF over GST control) with ETS2; 1.04 fold enrichment (6-mer frequency, TF over GST control) in the assay with SPDEF; 1.24 fold enrichment (6-mer frequency, TF over GST control) with ETV7; 1.26 fold enrichment (6-mer frequency, TF over GST control) with ELF5; 1.19 fold enrichment (6-mer frequency, TF over GST control) in the assay with ETV3; 1.29 fold enrichment (6-mer frequency, TF over GST control) with ETV6.

(Values after publication PMC7862700, “An all-to-all approach to the identification of sequence-specific readers for epigenetic DNA modifications on cytosine”.)
